BoNT-A LC inh2: blocks Botulinum neurotoxin A light chain protease. multiplex microsphere protease substrate cleavage, flow cytometry. inhibition, % at 10 µM. actives 0.17% (n = 360,000). AID 588499; also: plate controls were buffer without enzyme for full effect and enzyme alone for no effect
Autofluor counter: flagged as autofluorescent in microsphere protease counterscreen | compound autofluorescence counterscreen, microsphere flow cytometry; active compounds read high | actives 3.1% (n = 360,000) | AID 624483 | fluorescence intensity (no concentration beside the values); in the data active = fluorescence intensity above about 16000; inconclusive = no clear call, values can overlap the other calls
SSB-PriA inh: blocks PriA binding to SSB C-terminal tail. AID 1272365. inhibition, % at 33 µM. actives 0.6% (n = 430,000). AlphaScreen SSBct-PriA binding, biotinylated peptide; in the data active = inhibition mostly above about 37%, no sharp cut-off; inactive = mostly below about 20%;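 also: plate controls were negative control peptide for no effect and reference peptide for full effect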
Anthrax LF inh2: inhibitors of Bacillus anthracis lethal factor protease. P15917. multiplex microsphere protease cleavage assay, LF. inhibition, % at 10 µM. AID 588501. actives 0.12% (n = 360,000); also: plate controls were buffer without enzyme for full effect and enzyme alone for no effect
MazF activator: activators of E. coli MazEF toxin-antitoxin RNase; P0AE70; FAM/BHQ RNA-DNA oligo cleavage fluorescence, 5 h; activation, % at 20 µM; actives 0.32% (n = 350,000); AID 504720; in the data active = activation above about 50%
Target sequence (P0AE70 whole entry, looked up): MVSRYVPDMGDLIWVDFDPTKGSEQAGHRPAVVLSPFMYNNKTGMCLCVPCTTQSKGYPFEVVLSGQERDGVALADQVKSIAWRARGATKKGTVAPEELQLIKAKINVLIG
BoNT-F LC inh: inhibitors of Botulinum neurotoxin F light chain protease; Multiplex microsphere protease cleavage assay, flow cytometry; inhibition, % at 10 µM; actives 0.22% (n = 360,000); in the data active = inhibition above about 35%, passing the limit was not always enough; inconclusive = no clear call, values can overlap the other calls; also: plate controls were buffer without enzyme for full effect and enzyme alone for no effect
* = called active by the depositor; ? = inconclusive; / = no result given; + = active, no number; ! = not confirmed by another sample. The list is not random: actives were taken first. Their share in the collection is about 3.3%. Rule as the data show it, unless noted: active = inhibition above about 30%; inconclusive = no clear call, values can overlap the other calls; inactive = below that.

SMILES | BoNT-A LC inh2 | Autofluor counter | SSB-PriA inh | Anthrax LF inh2 | MazF activator | BoNT-F LC inh
Nc1nc(CSc2ncn(-c3ccccc3)n2)cs1 | 4 | 22447* | 14 | 1 | 5 | 5
COc1ccccc1C(=O)N(CN1CCCC1=O)c1cccc(C(F)(F)F)c1 | / | / | 5 | / | / | /
Cc1cccc(OC2CCN(S(=O)(=O)c3ccc4c(c3)OCCO4)CC2)n1 | / | / | -6 | / | / | /
COc1ccc(Cc2nnc(C3CCN(C(C)=O)CC3)s2)cc1 | / | / | -3 | / | / | /
CCCC(C(=O)NCCc1ccc(S(N)(=O)=O)cc1)c1ccccc1 (configuration not stated) | 0 | 3783 | -4 | 3 | 7 | 2
COc1ccccc1N(CN1CCCC1=O)C(=O)c1cccc(F)c1 | / | / | 2 | / | / | /
COCCCNC(=O)Cn1cc(C(C)=O)c2ccccc21 | -3 | 20880* | -27 | -1 | -21 | -5
Cc1cc(C)cc(C(=O)N2CCC3(CC2)NCCc2[nH]cnc23)c1 | 2 | 4838 | 94* | 0 | -3 | 12
O=C(Nc1ccc2c(c1)N(C(=O)c1cccs1)CCC2)c1cc2ccccc2oc1=O | / | / | -10 | / | / | /
CCCOc1ccc(/C=C/C(=O)Nc2ccc([N+](=O)[O-])cc2C)cc1 | 0 | 4708 | -9 | 1 | 6 | 17
CC(C)OC(=O)CSc1nnc2c3ccccc3n(C)c2n1 | 0 | 2622 | -18 | 0 | 3 | -2
COc1ccc(-c2cn3cccnc3n2)cc1NS(=O)(=O)c1ccc(C)cc1 | / | / | 0 | / | / | /
CCc1ccc(C(=O)COC(=O)c2ccc(-c3nnc(-c4ccccc4)o3)cc2)cc1 | -2 | 24076* | -11 | -1 | -25 | -4
O=[N+]([O-])c1cc(Cl)cc(C=NNC(=S)Nc2ccc(S(=O)(=O)N3CCOCC3)cc2)c1O | / | / | 67* | / | / | /
COc1cc(/C=C\C(=O)NCc2ccc3c(c2)cc(C)n3C)cc(OC)c1OC | 68* | 2962 | 16 | -80 | -2 | -120
Oc1cccc2c(NC(=S)Nc3ccc(OC(F)F)cc3)cccc12 | 0 | 2119 | 54* | 0 | 12 | 0
Cc1csc(-c2nnc(N)o2)c1 | / | / | -10 | / | / | /
COc1ccc(/C=C2\SC(=O)NC2=N)cc1 | / | / | -5 | / | / | /
O=C(C/C=N/OCc1c(Cl)cccc1Cl)c1ccccc1 | -4 | 23991* | / | -5 | -1 | -7
CN(CC(=O)O)S(C)(=O)=O | / | / | -5 | / | / | /
COC(=O)n1c(=O)oc2cc(S(=O)(=O)N3CCCCC3)ccc21 | ? | 21823* | -8 | 0 | -2 | 3
Cc1ccccc1-c1noc(CCC(=O)NCC2CCCO2)n1 (configuration not stated) | 3 | 22713* | -7 | -2 | 14 | 6
COc1cccc(C(=O)Nc2nnc(Cc3ccc4c(c3)OCO4)o2)c1OC | / | / | -18 | / | / | /
Cn1c(=O)n(Cc2ccc(Cl)cc2)c(=O)c2c(N3CCN(C(=O)c4ccco4)CC3)ccnc21 | / | / | 0 | / | / | /
O=C(CSC(=S)N1CCCCC1)Nc1nc(-c2ccccc2)c(-c2ccccc2)o1 | 1 | 21247* | 2 | -10 | 3 | 2
SMILES | BoNT-A LC inh2 | Autofluor counter | SSB-PriA inh | Anthrax LF inh2 | MazF activator | BoNT-F LC inh
CCOC(=O)c1ccccc1NC(=O)CSc1ncc(-c2ccc(OC)cc2)n1C | / | / | 53 | / | / | /
Cn1c(O)c(C=C2C=NN=C2c2ccccc2)sc1=S | / | / | -4 | / | / | /
COc1ccc(-c2cn[nH]c2N)cc1 | 0 | 3390 | 4 | -4 | -1 | 4
O=C(CCc1cccc(OCc2ccccc2)c1)N1CC(S(=O)(=O)C2CCCCC2)C1 | / | / | 8 | / | / | /
CC(=NNC(=O)c1ccc([N+](=O)[O-])cc1)C(=NO)C(=O)Nc1ccccc1 | / | / | -3 | / | / | /
CC(=O)NC(c1ccccc1)c1cccnc1 (configuration not stated) | 0 | 16197* | -3 | -1 | -5 | -1
CCCN1CCCc2cc(CCNS(=O)(=O)c3ccc(Cl)s3)ccc21 | / | / | +! | / | / | /
c1ccc(-c2nc(NC3CC3)nc(-n3ccnc3)n2)cc1 | -6 | 21514* | -17 | 2 | 5 | -9
O=C1Nc2ccccc2N=C(c2ccccc2)C1Br (configuration not stated) | -1 | 5258 | 1 | -6 | -10 | -6
CCCCn1c(NS(=O)(=O)c2ccccc2)c(S(=O)(=O)c2ccccc2)c2nc3ccccc3nc21 | / | / | 64* | / | / | /
Cc1cc(C)c2sc(N(CCCN(C)C)C(=O)c3ccc(S(=O)(=O)N4CCc5ccccc5C4)cc3)nc2c1 | -3 | 6404 | -10 | -3 | / | -8
CSCCC(C)(O)CNC(=O)c1cc(C)on1 (configuration not stated) | / | / | -10 | / | / | /
C=C(C)COc1ccc2oc(C)c(C(=O)OCCOC)c2c1 | ? | 24480* | -74 | -4 | -1 | -4
O=C1C(c2ccc(F)cc2)N(Cc2ccc3c(c2)OCO3)C(=O)CN1C1CCCCC1 (configuration not stated) | -1 | 20863* | -1 | -6 | 1 | -1
CCC(Sc1nc2cc3c(cc2c(=O)n1Cc1ccco1)OCO3)C(=O)Nc1cccc(OC)c1 (configuration not stated) | 1 | 21154* | -2 | -6 | -11 | 2
CC(C)NC(=O)N1CCC(CSc2nccn2C)CC1 | / | / | -26 | / | / | /
CCOC(=O)C1=C(C)NC(=O)NC1c1ccco1 (configuration not stated) | -1 | 23226* | -2 | 0 | -6 | 2
Cc1cc(-c2nnc(NC(=O)c3c[nH]c4ccccc34)o2)c(C)o1 | / | / | -23 | / | / | /
CCOC(=O)Cn1c(-c2cccnc2Cl)nc2cc(C)c(C)cc21 | 0 | 22326* | -2 | 1 | -8 | 1
O=c1c2cc(N3CCOCC3)ccc2[nH]c(=S)n1Cc1ccco1 | ? | ? | -11 | ? | 4 | ?
CSc1ccccc1C(=O)NCc1cc(C2CC2)n(C2CCCC2)n1 | / | / | -14 | / | / | /
CCC(C)C(=O)Nc1ccc(S(=O)(=O)N2CCCC2)cc1 (configuration not stated) | -1 | 3832 | -15 | 15 | 3 | 15
Cc1ccc(N2C(=O)[C@H](Cc3ccccc3C)S/C2=C(\C#N)C(=O)NCc2ccco2)cc1 | / | / | -10 | / | / | /
Cc1cc2ncc(NC(=O)Cc3ccc(S(=O)(=O)C(C)C)cc3)cn2n1 | / | / | 6 | / | / | /
Cc1nn(Cc2ccc(Cl)cc2)c(C)c1NC(=O)c1cc(-c2ccco2)on1 | -1 | 8742 | -7 | -1 | -16 | -4
SMILES | BoNT-A LC inh2 | Autofluor counter | SSB-PriA inh | Anthrax LF inh2 | MazF activator | BoNT-F LC inh
COC(=O)CC/C(C)=N\Nc1ccc([N+](=O)[O-])cc1[N+](=O)[O-] | -1 | 21329* | / | 0 | 1 | 0
CNC(=O)c1cc2cc(OC)ccc2oc1=O | 4 | 21752* | -10 | 0 | 4 | 6
CS(=O)(=O)c1cccc(C(=O)Nc2nc3c(F)cccc3s2)c1 | / | / | 1 | / | / | /
Cc1onc(-c2ccccc2Cl)c1C(=O)N1CCN=C1SCc1ccc(C(F)(F)F)cc1 | / | / | 2 | / | / | /
Cc1cc(C(=O)Nc2nc3c(s2)CCCC3)cs1 | -2 | 16226* | -3 | -4 | -4 | -4
COc1cc(/C=C\C(=O)NCCCS(=O)(=O)N2CCN(c3ccccn3)CC2)cc(OC)c1OC | / | / | -4 | / | / | /
O=C(NCc1ccccc1)C1C2C=CC3(CN(Cc4cccnc4)C(=O)C13)O2 (configuration not stated) | 2 | 19359* | -13 | -2 | 0 | 1

Screens from PubChem.
